Reference: PubChem BioAssay AID1159580 (chemical genetic matrix, 2015)
Among all 5,500 compounds or so, about 2,000 (36%) were called active. About 18% were inconclusive and are not listed. No stated cut-off is given here; in the data, active means normalized growth mostly below about 0.91 (no sharp cut-off); inconclusive means no clear call, values can overlap the other calls; inactive means mostly above about 0.92. The list shows a part of the results.

Assay: chemical genetic growth profiling, strain panel (AID 1159580);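 further: tested at 20 µM; growth read once vehicle control cultures reached saturation at 30 °C; 1 = growth at the plate median or of vehicle wells; lower values mean less growth of the strain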
Conditions: S. cerevisiae deletion strains, growth OD

Measured: normalized growth

COC1C=CC23c4cc5c(cc4CN(CC2O)[C@@H]3C1)OCO5 (stereo partly specified)
inactive: locus YAL021C, strain ccr4, hits give low values 0.974 | locus YAL026C, strain drs2, hits give low values 0.956 | locus YAL030W, strain snc1, hits give low values 0.989 | locus YBL061C, strain skt5, hits give low values 0.967 | locus YBR009C, strain hhf1, hits give low values 0.969 | locus YBR021W, strain FUR4, hits give low values 1.01 | locus YBR023C, strain chs3, hits give low values 0.966 | locus YBR171W, strain sec66, hits give low values 0.962 | locus YBR229C, strain ROT2, hits give low values 1.01 | locus YBR231C, strain swc5, hits give low values 0.963 | locus YBR279W, strain paf1, hits give low values 0.971 | locus YCL011C, strain gbp2, hits give low values 0.956 | locus YCL016C, strain dcc1, hits give low values 0.992 | locus YCL029C, strain bik1, hits give low values 1 | locus YCL069W, strain vba3, hits give low values 0.948 | locus YCR088W, strain abp1, hits give low values 0.971 | locus YDL005C, strain med2, hits give low values 0.944 | locus YDL035C, strain GPR1, hits give low values 1.01 | locus YDL040C, strain nat1, hits give low values 0.975 | locus YDL074C, strain BRE1, hits give low values 1.05 | locus YDL101C, strain DUN1, hits give low values 1.04 | locus YDL134C, strain PPH21, hits give low values 1.03 | locus YDL185W, strain tfp1, hits give low values 1 | locus YDL192W, strain arf1, hits give low values 0.982 | locus YDR001C, strain nth1, hits give low values 0.979 | locus YDR069C, strain doa4, hits give low values 0.944 | locus YDR101C, strain arx1, hits give low values 0.962 | locus YDR137W, strain rgp1, hits give low values 0.933 | locus YDR159W, strain sac3, hits give low values 0.964 | locus YDR162C, strain NBP2, hits give low values 1.03 | locus YDR195W, strain ref2 0.962 | locus YDR297W, strain sur2, hits give low values 0.977 | locus YDR318W, strain mcm21, hits give low values 0.995 | locus YDR334W, strain swr1, hits give low values 0.966 | locus YDR335W, strain msn5, hits give low values 0.959 | locus YDR388W, hits give low values 1 | locus YDR392W, strain spt3, hits give low values 1.06 | locus YDR502C, strain sam2, hits give low values 1.01 | locus YEL003W, strain gim4, hits give low values 0.972 | locus YEL037C, strain rad23, hits give low values 0.973 | locus YEL061C, strain CIN8 (second series), hits give low values 0.945 | locus YER015W, strain faa2, hits give low values 0.986 | locus YER016W, strain bim1, hits give low values 0.971 | locus YER110C, hits give low values 1 | locus YER111C, strain swi4, hits give low values 0.961 | locus YER155C, strain BEM2 (second series), hits give low values 0.978 | locus YER155C, strain BEM2, hits give low values 0.997 | locus YER167W, strain BCK2, hits give low values 0.992 | locus YFR010W, strain ubp6, hits give low values 0.939 | locus YGL078C, strain dbp3, hits give low values 1.03 | locus YGL086W, strain mad1, hits give low values 0.999 | locus YGL167C, strain pmr1, hits give low values 0.971 | locus YGL173C, strain kem1, hits give low values 0.968 | locus YGL227W, strain vid30, hits give low values 0.979 | locus YGL240W, strain doc1, hits give low values 0.999 | locus YGL248W, strain PDE1, hits give low values 1.04 | locus YGL253W, strain hxk2, hits give low values 0.951 | locus YGR135W, strain pre9, hits give low values 1.05 | locus YGR229C, strain SMI1, hits give low values 1.06 | locus YGR252W, strain gcn5, hits give low values 1.09 | locus YHR013C, strain ard1, hits give low values 0.95 | locus YHR027C, strain rpn1, hits give low values 0.977 | locus YHR079C, strain IRE1 (second series), hits give low values 1.01 | locus YHR094C, strain hxt1, hits give low values 0.992 | locus YHR129C, strain ARP1, hits give low values 1.02 | locus YHR142W, strain chs7, hits give low values 0.956 | locus YHR200W, strain rpn10, hits give low values 1.01 | locus YIL066C, strain RNR3, hits give low values 1.02 | locus YIL073C, strain SPO22, hits give low values 0.964 | locus YIL125W, strain kgd1, hits give low values 0.981 | locus YIR030C, strain dcg1, hits give low values 1 | locus YJL092W, strain hpr5, hits give low values 0.948 | locus YJL095W, strain BCK1 (second series), hits give low values 0.965 | locus YJL095W, strain BCK1, hits give low values 1.08 | locus YJL115W, strain asf1, hits give low values 0.988 | locus YJL129C, strain trk1, hits give low values 0.976 | locus YJL134W, strain LCB3, hits give low values 1 | locus YJL154C, strain vps35, hits give low values 0.968 | locus YJL164C, strain tpk1, hits give low values 0.973 | locus YJL166W, strain qcr8, hits give low values 0.965 | locus YJL168C, strain set2, hits give low values 1.01 | locus YJL187C, strain SWE1 (second series), hits give low values 1.04 | locus YJL187C, strain SWE1, hits give low values 0.957 | locus YKL009W, strain mrt4, hits give low values 1.02 | locus YKL068W, hits give low values 1 | locus YKL085W, strain MDH1 (second series), hits give low values 1.01 | locus YKL085W, strain MDH1, hits give low values 1.01 | locus YKL160W, strain elf1, hits give low values 0.995 | locus YKR001C, strain vps1, hits give low values 0.978 | locus YKR026C, strain gcn3, hits give low values 0.983 | locus YKR091W, strain srl3, hits give low values 0.98 | locus YLL001W, strain dnm1, hits give low values 0.973 | locus YLL026W, hits give low values 1 | locus YLL041C, strain sdh2, hits give low values 0.969 | locus YLR027C, strain aat2, hits give low values 0.991 | locus YLR039C, strain RIC1, hits give low values 1.06 | locus YLR058C, strain SHM2, hits give low values 1.02 | locus YLR102C, strain apc9, hits give low values 0.995 | locus YLR221C, strain rsa3, hits give low values 0.956 | locus YLR258W, strain gsy2, hits give low values 0.97 | locus YLR262C, strain YPT6 (second series), hits give low values 0.917 | locus YLR262C, strain YPT6, hits give low values 1.07 | locus YLR268W, strain sec22, hits give low values 0.974 | locus YLR320W, strain mms22, hits give low values 0.975 | locus YLR342W, strain FKS1, hits give low values 0.99 | locus YLR357W, strain rsc2, hits give low values 0.967 | locus YLR370C, strain arc18, hits give low values 0.949 | locus YLR371W, strain rom2, hits give low values 0.976 | locus YLR384C, strain iki3, hits give low values 0.966 | locus YLR418C, strain cdc73, hits give low values 1.04 | locus YML016C, strain PPZ1, hits give low values 1.01 | locus YML032C, strain rad52, hits give low values 0.98 | locus YML120C, strain ndi1, hits give low values 1 | locus YML124C, strain tub3, hits give low values 0.991 | locus YMR058W, strain fet3, hits give low values 0.983 | locus YMR078C, strain ctf18, hits give low values 1.01 | locus YMR125W, strain sto1, hits give low values 0.922 | locus YMR129W, hits give low values 0.991 | locus YMR205C, strain PFK2, hits give low values 0.998 | locus YMR223W, strain ubp8, hits give low values 0.998 | locus YMR231W, strain pep5, hits give low values 0.974 | locus YMR263W, strain SAP30, hits give low values 1.03 | locus YMR307W, strain GAS1, hits give low values 1.06 | locus YNL067W, strain RPL9B, hits give low values 1.04 | locus YNL071W, strain lat1, hits give low values 0.97 | locus YNL153C, strain GIM3, hits give low values 1.04 | locus YNL209W, strain ssb2, hits give low values 0.981 | locus YNL233W, strain BNI4, hits give low values 1.04 | locus YNL248C, strain rpa49, hits give low values 0.949 | locus YNL250W, strain rad50, hits give low values 1.03 | locus YNL271C, strain bni1, hits give low values 0.988 | locus YNL298W, strain CLA4, hits give low values 0.994 | locus YNL307C, strain MCK1, hits give low values 1.01 | locus YNL322C, strain KRE1 (second series), hits give low values 0.935 | locus YNR049C, strain mso1, hits give low values 0.975 | locus YNR052C, strain pop2, hits give low values 0.997 | locus YOL012C, strain htz1 0.915 | locus YOL147C, strain pex11, hits give low values 1 | locus YOR001W, strain rrp6, hits give low values 0.978 | locus YOR061W, strain CKA2, hits give low values 0.996 | locus YOR069W, strain VPS5, hits give low values 1.01 | locus YOR070C, strain gyp1, hits give low values 0.999 | locus YOR080W, strain dia2, hits give low values 0.976 | locus YOR106W, strain vam3, hits give low values 0.992 | locus YOR136W, strain idh2, hits give low values 1 | locus YOR144C, strain elg1, hits give low values 0.995 | locus YOR184W, strain ser1, hits give low values 0.967 | locus YOR265W, strain rbl2, hits give low values 0.99 | locus YOR270C, strain vph1, hits give low values 0.847 | locus YOR290C, strain snf2, hits give low values 0.976 | locus YOR316C, strain cot1, hits give low values 1 | locus YPL051W, strain arl3, hits give low values 0.99 | locus YPL055C, strain LGE1, hits give low values 1.03 | locus YPL078C, strain atp4, hits give low values 0.986 | locus YPL106C, strain sse1, hits give low values 0.982 | locus YPL240C, strain hsp82, hits give low values 0.965 | locus YPR119W, strain clb2, hits give low values 0.994 | locus YPR141C, strain kar3, hits give low values 0.993 | locus YPR163C, strain tif3, hits give low values 1 | locus YPR167C, strain met16, hits give low values 1 | strain wtn01, hits give low values 1
